An excerpt weighted towards active compounds, which were near 1.9% of everything screened.
eIF4H FP inh: human eIF4H binding inhibitors, primary screen, translation initiation inhibitor project, biochemical, uHTS, fluorescence polarization; Eukaryotic translation initiation factor 4H (Homo sapiens), Q15056; eIF4H fluorescence polarization binding assay; inhibition, % at 35 µM; 290,000 tested, 0.94% active;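 further: calls also rest on retests at 20 µM and on dose response follow-up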
eIF4E 4G PPI: eIF4E–eIF4G protein interaction inhibitors, primary screen, biochemical, uHTS, TR-FRET, eIF4GI fragment | Eukaryotic translation initiation factor 4E (Mus musculus) + Eukaryotic translation … | TR-FRET eIF4E-eIF4GI(517-606) binding, 2 h | inhibition, % at 21.7 µM | 220,000 tested, 0.37% active | AID 782, 2007;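 active means inhibition above about 30%, limit read from the data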
PABP1 MLLE inh: inhibitors of PABP1 MLLE–PAM2 peptide binding, primary screen, biochemical, fluorescence polarization, FITC-PAM2, GST-MLLE; 360,000 tested, 0.36% active; inhibition, % at 20 µM; Polyadenylate-binding protein 1 (Homo sapiens), P11940; in the data active means inhibition above about 35%, passing the limit was not always enough
14-3-3 Bad PPI: inhibitors of 14-3-3 zeta/Bad binding, primary screen, biochemical, TR-FRET, bovine 14-3-3 zeta. 14-3-3 protein zeta/delta (Bos taurus), P63103. TR-FRET 14-3-3zeta/Dy647-pBad peptide displacement, 1 h. inhibition, % at 21.7 µM. 220,000 tested, 0.71% active;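 active means inhibition above about 70%, limit read from the data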
PABP FP inh: PABP poly(A) RNA binding inhibitors, primary screen, biochemical, fluorescence polarization, uHTS. 290,000 tested, 1% active. calls only at 35 µM;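 further: calls also rest on retests at 20 µM and on dose response follow-up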
Hits are given with their value; . = inactive; ? = inconclusive; / = no result shown; + = active, no number; [ ] = another dose, or the depositor's remark. Unless noted, how the calls were made is not given here.

SMILES | eIF4H FP inh | eIF4E 4G PPI | PABP1 MLLE inh | 14-3-3 Bad PPI | PABP FP inh
O=c1cc(-c2ccc(O)cc2)oc2c(O)c(O)c(O)c(O)c12 | 91 | . | . | . | +
Cc1ccc(N2C(=N)/C(=C3/Nc4ccccc4S3)C(c3ccccc3)C2=O)cc1 (centres undefined) | 84 | . | . | . | +
O=C(NCC1CCCO1)c1onc(CSc2ccccc2)c1C(=O)O (centres undefined) | . | . | . | 71.7 | .
CC1(C)OC(=O)C(=C2CCCN2)C(=O)O1 | + | . | . | . | +
CC(C)(C)OC(=O)C[C@@H]1C/C=C\C[C@H](CC(=O)N(CCO)Cc2ccccc2)C(=O)NC[C@H](c2ccccc2)OC1=O | / | / | . | / | /
O=C(O)CNc1ccccc1C(=O)O | 74 | . | . | . | .
Clc1ccc(Cn2ncc3c(N4CCN(c5ccccc5)CC4)ncnc32)cc1 | / | / | . | / | /
CCOC(=O)c1[nH]c2ccccc2c1NC(=O)NC(C)C | . | . | . | . | .
O=C(O)c1cccc(NC(=O)c2ccc3c(c2)C(=O)N(Cc2ccco2)C3=O)c1 | 62 | . | . | . | .
CCOC(=O)C1(C)CCCN1C(=O)c1ccc2ccccc2c1 (centres undefined) | / | / | . | / | /
COc1cc(CN2CCNC(=O)C2CC(=O)N(C)CCC2CCOCC2)cc(OC)c1 (centres undefined) | . | / | . | / | .
Cn1cc(S(=O)(=O)Nc2ccc3c(c2)OCCO3)cn1 | . | . | . | 89.0 | .
O=C(CCCCCNC(=O)N1CCn2c1nc1ccccc12)NCc1ccc(F)cc1 | . | / | . | / | .
Fc1cccc(-c2csc(-c3ccno3)n2)c1 | . | . | . | . | .
COC(=O)CCCC1=CC2=CC(=O)C(C)(OC(=O)c3cccs3)C(=O)C2=CN1Cc1ccco1 (centres undefined) | 61 | . | . | . | +
CCCCC1=CC2=CC(=O)C(C)(OC(=O)CC)C(=O)C2=CN1Cc1ccco1 (centres undefined) | 70 | . | . | . | +
Nc1ccc(C(=O)N/N=C\c2cc(N=Nc3cccc4ccccc34)ccc2O)cc1 | . | . | . | 77[fluorescence artefact?] | .
COc1ccc(N)c2c1C(=O)c1ccccc1C2=O | . | . | . | . | .
C=CCN(c1ccccc1)S(=O)(=O)c1cccc(C(=O)NNC(=O)c2ccccc2O)c1 | / | / | . | / | /
S=c1[nH]nc(-c2ccncc2)n1/N=C/C=C/c1ccco1 | 96 | . | . | . | +
COc1c(O)cccc1[C@H](O)C1CCN(CCc2ccc(F)cc2)CC1 | / | / | 76.5 | / | /
CCc1ccc(/C=C2\SC(=S)N(CCCC(=O)Nc3cc(C)on3)C2=O)cc1 | / | / | . | / | /
CN1CCc2c(sc(NC(=O)c3ccc([N+](=O)[O-])o3)c2C(N)=O)C1 | . | / | . | / | .
O=C(Oc1ccccc1C(=O)Nc1ccccc1)c1ccccc1Br | . | . | . | . | .
CC(C(=O)O)N1C(=O)/C(=C/c2cccn2C)SC1=S (centres undefined) | . | . | . | . | +
SMILES | eIF4H FP inh | eIF4E 4G PPI | PABP1 MLLE inh | 14-3-3 Bad PPI | PABP FP inh
CCOC(=O)c1c(C)[nH]c(C(=O)COC(=O)c2cnc(C)cn2)c1C | . | . | . | 79.5 | .
CC(c1ccco1)N(C(=O)c1cccc(Br)c1)c1ccccn1 (centres undefined) | . | / | . | / | .
CCOC(=O)c1ccccc1NC(=O)c1ccc2nccnc2c1 | 68 | . | . | . | .
CCN1CCN(C(=O)C2CCN(S(=O)(=O)N3CCC4(CC3)OCCO4)CC2)CC1 | . | / | . | / | .
Cc1cc2ccccc2n1CCNC(=O)C1CCCCC1 | . | . | . | . | .
CSc1ncnc2c1ncn2CCCN(C)CCc1ccccn1 | / | / | . | / | /
Cc1ccc(C(=O)NCC(=O)Nc2cccc(C(F)(F)F)c2)cc1 | + | . | . | . | .
COc1cc(CN2CCN(c3ccc(C)cc3)CC2)cc([N+](=O)[O-])c1O | . | . | / | 83 | .
COc1cc(NC(=O)CNC(=O)Cn2cnc3sc(C)c(C)c3c2=O)cc(OC)c1OC | / | / | . | / | /
N#Cc1c(NC(=O)CN2CCCCC2)sc2c1CCC2 | 45.4 | . | . | . | .
O=C1C=CC(=O)c2c(O)c(N3CCN(CCO)CC3)c(Cl)c(O)c21 | / | / | 91 | / | /
COc1ccc(CC(=O)Nc2ccccc2C(F)(F)F)cc1S(=O)(=O)N1CCOCC1 | / | / | . | / | /

Screens (PubChem BioAssay)
